Test systems include SK-MEL-2 melanoma; EKVX NSCLC; SN12C renal; UO-31 renal; TK-10 renal; ACHN renal; CAKI-1 renal; A498 renal; CCRF-CEM leukemia; MOLT-4 leukemia; SR leukemia; RPMI-8226 leukemia; OVCAR-8 ovarian; OVCAR-4 ovarian; SK-OV-3 ovarian; IGROV1 ovarian; OVCAR-3 ovarian; OVCAR-5 ovarian; HS 578T breast; NCI/ADR-RES ovarian.
Test in all cases: NCI-60 one-dose screen, 48 h (100 = growth as untreated, 0 = no growth, -100 = all killed)
What all share (details): 10 µM unless noted

Structures are written as SMILES. About 83,000 compounds went through this panel and 20% of them were active in at least one assay; those are over-represented in the sample as a whole.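 How to read the values: 0–100, growth inhibition (40 = 60% inhibited); 0, no net growth; -100 to 0, cell death (-40 = 40% of starting cells died; -100 = all dead).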 Unmarked numbers belong to inactive results. Activity calls are given as the source filed them. How the source made its calls: active means growth percent below 10; inactive means the rest.

For `C=C(C=O)C1CCC2(C(=O)O)CCC3(C)C(CCC4C5(C)CCC(O)C(C)(C)C5CCC43C)C12` (stereo not drawn), the growth in the experiment on SK-MEL-2 melanoma is 30.1%; in the experiment on EKVX NSCLC it was 41.9%; with SN12C renal it was 21.5%; in the experiment with UO-31 renal it was -69.3% (active); in the experiment on TK-10 renal it was 50.5%; with ACHN renal it was -65.4% (active). In addition, the growth in the experiment with CAKI-1 renal is -27.6% (active); with A498 renal, 55.2%; in the experiment on CCRF-CEM leukemia it was 6.48% (active); in the experiment with MOLT-4 leukemia it was 10.4%; in the experiment on SR leukemia it was -2.18% (active); in the experiment with RPMI-8226 leukemia, -12.7% (active). The growth in the experiment with OVCAR-8 ovarian was 16.8%; with OVCAR-4 ovarian, 34.2%; in the experiment on SK-OV-3 ovarian, 51%; in the experiment with IGROV1 ovarian, 6.56% (active); in the experiment on OVCAR-3 ovarian, -86.9% (active).

`CCOC(=O)c1nnn(-c2ccccc2)c1C1=CN(C)CCC1`: the growth is 103% with SK-MEL-2 melanoma; 99% in the experiment with EKVX NSCLC; 106% with SN12C renal; 82% with UO-31 renal; 96.6% with TK-10 renal; 100% with ACHN renal. For the same compound, the growth was 97.8% with CAKI-1 renal; 101% with A498 renal; 109% with CCRF-CEM leukemia; 97.3% with MOLT-4 leukemia; 88.8% in the experiment with SR leukemia; 113% in the experiment on RPMI-8226 leukemia. Moreover, the growth was 102% in the experiment with OVCAR-8 ovarian; 99.9% with OVCAR-5 ovarian; 97.2% in the experiment on SK-OV-3 ovarian; 104% in the experiment on IGROV1 ovarian; 100% in the experiment with OVCAR-3 ovarian; 91.9% in the experiment on HS 578T breast. The growth in the experiment with NCI/ADR-RES ovarian is 102%.

For the compound `COc1cc(C(=O)/C=C/c2c(C(F)(F)F)nc3ccccn23)cc(OC)c1OC`, the growth in the experiment with SK-MEL-2 melanoma was -49.3% (active); in the experiment with EKVX NSCLC it was -0.4% (active); in the experiment on SN12C renal, 3.89% (active); with UO-31 renal it was -71.1% (active); with TK-10 renal, 11.2%; with ACHN renal it was -78.7% (active). The growth was -25.5% (active) in the experiment on CAKI-1 renal; 8.53% (active) in the experiment with A498 renal; 5.58% (active) in the experiment on CCRF-CEM leukemia; 4.22% (active) in the experiment on MOLT-4 leukemia; -9.2% (active) in the experiment with SR leukemia; -14.6% (active) in the experiment on RPMI-8226 leukemia. Besides, the growth was 3.68% (active) with OVCAR-8 ovarian; 8.45% (active) in the experiment with OVCAR-4 ovarian; -1.92% (active) in the experiment on SK-OV-3 ovarian; 9.02% (active) in the experiment with IGROV1 ovarian; -57.3% (active) with OVCAR-3 ovarian.

Take `Cc1nc(Nc2ccc(N)cc2)c2ccccc2n1`: the growth in the experiment on SK-MEL-2 melanoma was 101%; in the experiment with EKVX NSCLC it was 101%; in the experiment with SN12C renal it was 93.1%; in the experiment on UO-31 renal, 81.4%; in the experiment on TK-10 renal, 110%; in the experiment on ACHN renal, 80.1%. Besides, the growth in the experiment on CAKI-1 renal is 91.2%; in the experiment on A498 renal, 97.3%; in the experiment on CCRF-CEM leukemia it was 86.2%; with MOLT-4 leukemia, 100%; in the experiment on SR leukemia it was 56.8%; in the experiment on OVCAR-8 ovarian it was 95.3%. Also, the growth was 100% in the experiment on OVCAR-5 ovarian; 91.2% with OVCAR-4 ovarian; 113% in the experiment on SK-OV-3 ovarian; 92.7% with IGROV1 ovarian; 101% in the experiment with OVCAR-3 ovarian; 104% in the experiment on HS 578T breast. Further, the growth in the experiment on NCI/ADR-RES ovarian was 93.6%.

As for `Cc1nc(Nc2ccc(S(=O)(=O)Nc3cc(C)on3)cc2)c2ccccc2n1`, the growth is 102% in the experiment with SK-MEL-2 melanoma; 90% with EKVX NSCLC; 102% in the experiment on SN12C renal; 84.2% in the experiment on UO-31 renal; 99.7% with TK-10 renal; 107% in the experiment on ACHN renal. The growth was 90.7% in the experiment on CAKI-1 renal; 94.3% in the experiment with A498 renal; 103% in the experiment with CCRF-CEM leukemia; 104% in the experiment on MOLT-4 leukemia; 111% in the experiment with SR leukemia; 111% in the experiment on RPMI-8226 leukemia. The growth in the experiment on OVCAR-5 ovarian is 101%; in the experiment on OVCAR-4 ovarian it was 105%; with SK-OV-3 ovarian it was 93%; in the experiment with IGROV1 ovarian, 96.9%; in the experiment on OVCAR-3 ovarian, 103%; in the experiment with HS 578T breast it was 108%. Besides, the growth in the experiment on NCI/ADR-RES ovarian is 107%.

With `Cc1cc(Cc2cc(C)cc(C(C)(C)C)c2O)c(O)c(C(C)(C)C)c1`, the growth was 68.8% with SK-MEL-2 melanoma; 26.5% in the experiment on EKVX NSCLC; 28.1% with SN12C renal; 43% with UO-31 renal; 52.8% in the experiment with TK-10 renal; 34.3% with ACHN renal. For the same compound, the growth with CAKI-1 renal is 31%; in the experiment on A498 renal, 90.2%; in the experiment on CCRF-CEM leukemia, 28.5%; in the experiment with MOLT-4 leukemia it was 29.1%; with SR leukemia, -7.3% (active); with RPMI-8226 leukemia it was 32.2%. Further, the growth in the experiment on OVCAR-8 ovarian is 33.9%; in the experiment with OVCAR-4 ovarian it was 48.5%; with SK-OV-3 ovarian, 51.9%; with IGROV1 ovarian it was 47.5%; in the experiment with OVCAR-3 ovarian, 38.5%.

As to `O=C(O)c1ccccc1C(=O)Nc1ccc(Cl)cc1`, the growth in the experiment with SK-MEL-2 melanoma is 102%; in the experiment with EKVX NSCLC, 96.2%; in the experiment on SN12C renal it was 102%; in the experiment on UO-31 renal, 84.6%; with TK-10 renal, 93.3%; with ACHN renal, 94.9%. Also, the growth in the experiment with CAKI-1 renal is 74.1%; with A498 renal it was 108%; in the experiment with CCRF-CEM leukemia, 110%; in the experiment on MOLT-4 leukemia, 71.2%; with SR leukemia, 80.4%; with OVCAR-8 ovarian, 87.7%. Further, the growth was 103% in the experiment on OVCAR-5 ovarian; 110% with OVCAR-4 ovarian; 109% in the experiment on SK-OV-3 ovarian; 102% in the experiment on IGROV1 ovarian; 110% in the experiment with OVCAR-3 ovarian; 132% in the experiment on HS 578T breast. The growth in the experiment on NCI/ADR-RES ovarian was 104%.

With `COc1ccc(C2CC(c3ccc4ccccc4c3)=NN2c2nc(O)c(C3=c4cc(Cl)ccc4=NC3=O)s2)cc1` (stereo not drawn), the growth in the experiment with SK-MEL-2 melanoma is -77% (active); in the experiment on EKVX NSCLC, -74.3% (active); in the experiment on SN12C renal, -30.5% (active); in the experiment with UO-31 renal, -85% (active); in the experiment with TK-10 renal, -66.6% (active); in the experiment with ACHN renal it was -63.8% (active). Moreover, the growth in the experiment with CAKI-1 renal was -50.4% (active); in the experiment on A498 renal, -84.3% (active); in the experiment on CCRF-CEM leukemia, -19% (active); in the experiment with MOLT-4 leukemia it was -21.5% (active); with SR leukemia, -34.4% (active); in the experiment on RPMI-8226 leukemia it was -3.59% (active). The growth in the experiment on OVCAR-8 ovarian was -16.1% (active); in the experiment with OVCAR-5 ovarian, -7.92% (active); in the experiment on OVCAR-4 ovarian it was -61.5% (active); with IGROV1 ovarian, -11.5% (active); with OVCAR-3 ovarian, -83.1% (active); in the experiment on HS 578T breast, -5.85% (active). The growth in the experiment with NCI/ADR-RES ovarian is 58.8%.

`COc1cc(/C=C/C(=O)c2cccc(-n3cc(-c4ccccc4)[nH]c3=O)c2)cc(OC)c1OC`: the growth in the experiment on SK-MEL-2 melanoma was -64.5% (active); with EKVX NSCLC, 17%; with SN12C renal, 10.4%; in the experiment on UO-31 renal, -45.2% (active); with TK-10 renal, -5.4% (active); with ACHN renal, -64.9% (active). Besides, the growth was 12.2% with CAKI-1 renal; 33.2% in the experiment on A498 renal; 3.61% (active) with CCRF-CEM leukemia; -12.6% (active) in the experiment with MOLT-4 leukemia; -15.9% (active) in the experiment with SR leukemia; -39.4% (active) in the experiment on RPMI-8226 leukemia. For the same compound, the growth with OVCAR-8 ovarian is 12.5%; in the experiment with OVCAR-4 ovarian, -7.54% (active); with SK-OV-3 ovarian it was 4.74% (active); with IGROV1 ovarian, -23.8% (active); in the experiment with OVCAR-3 ovarian it was 6.35% (active).

Values taken from PubChem BioAssay (NCI).
